{
  "source": "PubChem BioAssay AID651776",
  "about": "(Vanderbilt Specialized Chemistry Center, 2012)",
  "target": "Muscarinic acetylcholine receptor M5 (Homo sapiens) (UniProt P08912)",
  "sequence (P08912 whole entry, looked up)": "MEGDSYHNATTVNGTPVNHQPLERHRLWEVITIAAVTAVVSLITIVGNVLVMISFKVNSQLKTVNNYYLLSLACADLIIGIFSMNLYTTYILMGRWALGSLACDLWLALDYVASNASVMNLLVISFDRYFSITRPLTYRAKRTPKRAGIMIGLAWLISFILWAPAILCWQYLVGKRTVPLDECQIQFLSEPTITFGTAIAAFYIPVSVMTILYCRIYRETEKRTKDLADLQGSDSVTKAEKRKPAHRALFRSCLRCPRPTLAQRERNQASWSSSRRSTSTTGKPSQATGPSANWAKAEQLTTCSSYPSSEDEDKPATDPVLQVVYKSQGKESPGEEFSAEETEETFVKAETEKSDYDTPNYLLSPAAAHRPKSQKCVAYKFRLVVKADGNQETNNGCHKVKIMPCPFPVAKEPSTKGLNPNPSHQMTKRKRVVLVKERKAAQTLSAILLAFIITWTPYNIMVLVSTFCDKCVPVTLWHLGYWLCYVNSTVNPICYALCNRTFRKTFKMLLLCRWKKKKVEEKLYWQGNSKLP",
  "test": "agonist curve shift by M5 PAMs – cell-based, calcium fluorescence, mechanism study (AID 651776)",
  "conditions": "M5-expressing cells, stronger effect = higher value",
  "data": [
    {"molecule": "O=C1C(=O)N(CCOc2ccccc2)c2ccc(OC(F)(F)F)cc21", "values": [
      {"measurement": "fold shift", "value": 19.2}
    ]}
  ]
}
